# Bioassay records from PubChem BioAssay.
# OTUD3 block – human OTUD3 deubiquitinase inhibition; 47,000 compounds, 0.7% hits; purified OTUD3, Ub-rhodamine fluorescence, 2 h; Q5T2D3; inhibition, % at 25 µM
# USP17 inh – inhibitors of human USP17 deubiquitinase. inhibition, % at 50 µM. AID 1645855. purified USP17, Ub-rhodamine cleavage fluorescence, 3 h. 47,000 compounds, 6.5% hits. A8MUK1
# USP30 inh – inhibitors of human USP30 deubiquitinase. Q70CQ3. purified USP30, Ub-rhodamine cleavage fluorescence. inhibition, % at 25 µM. 47,000 compounds, 5.3% hits. AID 1645860
# USP8 inh – blocks human USP8 ubiquitin-rhodamine cleavage. inhibition, % at 20 µM. 47,000 compounds, 4.2% hits. P40818. purified USP8, Ub-rhodamine cleavage fluorescence, 30 min. AID 1645853
# Target sequence (P40818 whole entry, looked up): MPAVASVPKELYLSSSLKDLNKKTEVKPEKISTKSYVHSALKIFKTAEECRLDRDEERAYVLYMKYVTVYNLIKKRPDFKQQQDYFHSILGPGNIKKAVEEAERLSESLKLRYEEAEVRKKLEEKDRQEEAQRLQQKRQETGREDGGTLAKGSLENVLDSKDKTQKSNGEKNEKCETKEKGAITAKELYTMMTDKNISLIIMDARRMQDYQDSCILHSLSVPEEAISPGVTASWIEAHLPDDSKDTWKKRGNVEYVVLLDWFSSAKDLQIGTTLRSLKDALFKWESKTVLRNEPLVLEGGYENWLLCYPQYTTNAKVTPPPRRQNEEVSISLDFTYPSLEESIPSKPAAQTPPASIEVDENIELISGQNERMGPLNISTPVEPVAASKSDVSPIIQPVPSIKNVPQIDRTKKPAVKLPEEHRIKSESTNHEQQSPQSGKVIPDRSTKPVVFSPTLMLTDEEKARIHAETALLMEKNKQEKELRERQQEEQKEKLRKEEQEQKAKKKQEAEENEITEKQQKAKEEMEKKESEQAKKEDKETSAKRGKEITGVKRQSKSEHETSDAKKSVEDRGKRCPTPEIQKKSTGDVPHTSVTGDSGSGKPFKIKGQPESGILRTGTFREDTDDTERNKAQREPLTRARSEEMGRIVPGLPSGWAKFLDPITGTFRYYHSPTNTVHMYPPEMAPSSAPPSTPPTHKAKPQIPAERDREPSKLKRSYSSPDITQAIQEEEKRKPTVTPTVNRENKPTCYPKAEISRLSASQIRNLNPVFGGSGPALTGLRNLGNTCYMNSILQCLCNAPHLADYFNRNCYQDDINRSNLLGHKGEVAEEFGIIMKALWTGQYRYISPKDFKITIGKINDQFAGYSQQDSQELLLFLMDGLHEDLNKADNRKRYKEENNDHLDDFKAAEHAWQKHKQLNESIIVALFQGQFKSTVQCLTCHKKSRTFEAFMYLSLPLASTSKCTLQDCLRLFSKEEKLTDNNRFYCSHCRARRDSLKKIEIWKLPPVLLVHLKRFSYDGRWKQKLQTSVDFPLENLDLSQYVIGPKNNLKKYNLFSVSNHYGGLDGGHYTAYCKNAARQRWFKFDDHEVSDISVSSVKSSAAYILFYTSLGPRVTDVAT
# USP28 block – inhibitors of human USP28 deubiquitinase; AID 1645857; 47,000 compounds, 3% hits; inhibition, % at 25 µM; purified USP28, Ub-rhodamine cleavage fluorescence, 30 min
# * hit, by the source's call; x = no result given. The list is not random: actives were taken first. Their share in the collection is about 13%. Rule as the data show it: active = inhibition above about 30%; inactive = the rest.
SMILES,OTUD3 block,USP17 inh,USP30 inh,USP8 inh,USP28 block
c1ccc(CCNc2ncnc3c2sc2nc(N4CCOCC4)c4c(c23)CCC4)cc1,0.1,24.8,3.0,11.9,5.0
CCC(=O)N1c2ccccc2NC2=C(C(=O)CC(c3ccccc3OCc3ccccc3)C2)C1c1ccccc1 (configuration not stated),15.5,35.6*,60.6*,23.0,9.3
Cc1ccc(S(=O)(=O)c2nnn3c2nc(NCc2ccc(F)cc2)c2ccccc23)cc1C,9.3,11.9,22.1,51.0*,9.8
Cc1cccc(C(=O)N2CCC(C(=O)c3ccc4c(c3)OCCO4)CC2)c1,11.8,6.5,26.5,12.3,30.5*
COc1ccc(S(=O)(=O)N2CCN(C(=O)c3cnc4ccccc4n3)CC2)cc1OC,-42.3,23.7,-156.2,61.3*,-34.4
COc1ccc(C2c3c(C)nn(-c4ccccc4)c3N=C3C(=O)Nc4ccccc4N32)cc1 (configuration not stated),-8.5,-15.4,-36.4,-4.2,-9.0
COc1cc(Cl)cc(CNC(C)C(=O)O)c1O (configuration not stated),-8.0,17.9,-0.6,65.8*,-14.2
O=C(C1CCN(S(=O)(=O)c2cccc3cccnc23)CC1)N1CCC(Cc2ccccc2)CC1,7.8,26.1,20.3,8.8,15.5
O=C(CSc1ccc(N2CCOCC2)nn1)Nc1ccc(Cl)cc1,-11.9,-4.4,-0.8,-4.8,4.3
COc1ccc(C2/C(=C(\O)c3ccccc3)C(=O)C(=O)N2c2nc3ccc(F)cc3s2)cc1 (configuration not stated),19.3,x,54.8*,7.5,15.3
COc1cccc(S(=O)(=O)N2CCn3nc(C(C)(C)C)cc3C2)c1,16.8,12.0,78.8*,22.0,20.7
COc1ccc(Cn2c(Oc3ccccc3C)nc3c2c(=O)n(C)c(=O)n3C)cc1,20.1,27.0,32.1*,23.3,12.9
CCOc1ccc(NC(=O)CSc2nc3sc4c(c3c(=O)n2-c2ccc(Cl)cc2)CCN(C)C4)cc1,0.1,-0.1,-56.9,3.4,-9.9
Cc1ccc(Cn2c(/C=C/c3ccc(F)cc3)nc3ccccc32)cc1,6.5,2.2,14.9,4.1,35.1*
Cc1nn(C)cc1C(C)NC(=O)c1cc2c(s1)CN(C1CC1)C2 (configuration not stated),-15.9,3.1,-59.7,30.6*,-10.5
Cc1cc(N2CC3(CCCCC3)OC2=O)nc(C2CCCN2C(=O)C(C)(C)C)n1 (configuration not stated),0.1,4.7,6.7,-7.9,-1.7
O=C(CN1C(=O)C2CCCC2=Nc2ccccc21)Nc1cc(F)ccc1F (configuration not stated),10.2,59.8*,5.5,18.4,9.3
COC(=O)c1cc2c(ccn2-c2ccc(F)cc2)n1C,-3.6,-35.5,-19.2,36.5*,3.9
COc1ccc(C(=O)Nc2cnc(N3CCCCCC3)nc2)cc1,-0.2,-2.5,-9.2,0.0,43.7*
O=S(=O)(c1ccccc1)c1nnn2c1nc(NCc1ccc(Cl)cc1)c1ccccc12,9.9,42.2*,19.0,1.8,9.4
O=C(Cc1ccc(F)cc1)N1CCC(Cc2nc(-c3cnccn3)no2)CC1,-0.1,0.1,-4.4,3.2,-15.7
CC1(C)Cc2c(sc3nc(Cc4ccccc4)nc(SCC(=O)Nc4ccccc4)c23)CO1,26.1,34.9*,55.6*,9.2,18.3
O=C(NC(Cc1ccccc1)c1nc2ccccc2[nH]1)C1CC1 (configuration not stated),5.3,53.8*,0.8,48.4*,11.4
CCc1cc2c(cc(C(=O)OC)n2CC(=O)Nc2ccc(C)cc2Cl)s1,17.0,53.4*,2.5,-3.9,1.1
O=C(COc1ccc(Cl)cc1-n1cnnc1)Nc1cccc(O)c1,-26.6,-45.7,-138.0,-9.2,-43.1
SMILES,OTUD3 block,USP17 inh,USP30 inh,USP8 inh,USP28 block
COc1cccc(CNC(=O)c2nc(N3CCOCC3)c3c(C)cc(C)nc3n2)c1,-11.0,-17.4,-55.8,-2.1,-9.8
CCOc1ccsc1NC(=O)Nc1cccc(C(F)(F)F)c1,-34.5,-35.3,-176.5,-152.9,-54.3
COc1ccc(N2CCN(C(=O)c3cc(-c4ccccn4)nc4ccccc34)CC2)cc1,-3.4,9.1,-25.0,12.9,8.5
Cc1nc(-c2cccc(NC(=O)C3CC(=O)N(c4ccc(C)c(C)c4)C3)c2)no1 (configuration not stated),-90.4,-29.8,-387.7,-5.8,-82.2
Cc1nc(-c2cccc(N3CC(C(=O)NC4CCC(C)CC4)CC3=O)c2)no1 (configuration not stated),-3.0,-22.4,-6.9,-7.1,-11.3
CNC(=O)c1cnc2n1CC(c1cccc(C(F)(F)F)c1)CC2 (configuration not stated),10.2,-9.7,15.0,-66.4,7.6
Cc1ccc(CS(=O)(=O)c2cn(CC(=O)N3CCCc4ccccc43)c3ccccc23)cc1,-11.5,-45.0,-67.0,21.7,-13.4
COc1ccc(-c2noc([C@@H]3C[C@H](NC(=O)Nc4cccc(C#N)c4)CN3C)n2)cc1,22.4,24.7,36.5*,-3.1,21.2
O=C(CSc1ncn[nH]1)Nc1ccc2c(c1)OCO2,-15.7,x,-4.5,-20.7,-12.4
Cc1cc(CN2CCCCC2c2cc(=O)n3[nH]ccc3n2)no1 (configuration not stated),-4.2,-12.1,-36.4,-52.5,-10.4
Fc1ccc(-c2nc(-c3cnccn3)no2)c(Cl)c1,0.1,19.3,35.8*,1.2,12.1
COc1ccc(NC(=O)C2C3C=CC4(O3)C2C(=O)N(CCc2ccccc2)C4C(=O)NC2CCCCC2)cc1 (configuration not stated),22.3,34.6*,55.7*,-13.4,7.3
O=C(Cn1cccc1-c1nnc(-c2ccccc2)o1)Nc1cccc(F)c1,0.0,-9.2,-38.8,-1.0,-18.6
Cc1cccc(O)c1C(=O)OC(C)c1cccc2nc3c(C(=O)O)cc4c(c3nc12)C(C)c1cccc2c1N4c1cccc(C(=O)O)c1N2 (configuration not stated),100.8*,99.6*,101.5*,95.2*,100.4*
O=C(NCCCN1CCc2ccccc2C1)c1cc2c(s1)CS(=O)(=O)C2,-16.2,62.0*,-26.4,46.1*,41.2*
Cc1ccc(S(=O)(=O)N2CCC3(CC2)NC(=O)c2ccccc2N3)cc1C,-0.7,58.1*,4.8,7.2,0.1
O=C(Nc1ccccc1)N1CCCN(c2ccc([N+](=O)[O-])cn2)CC1,3.9,-16.6,13.1,1.4,-4.3
